# According to the supplement of paper PMC10037445:
# ± gives the standard deviation of the averaged measurements. In all, about 2,900 compounds were measured (“NF-kB SEAP reporter activity, fold change vs agonist alone”: median about 0.99, highest 2% from about 2.6 on). The list comes from a sample in which the highest values are over-represented; it also holds similar structures and randomly drawn compounds.
# What was measured:
# RAW-Dual [1] = test: NF-kB SEAP reporter activity, fold change vs agonist alone; cytotoxicity flag (confluency mask): not cytotoxic; higher = enhanced NF-kB activity
# Method in brief: (§1)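 Reporter activity is given as fold change relative to agonist-alone wells. To measure it, 50 nL of library stock was pin-tooled onto RAW-Dual macrophages (50,000 cells/well, DMEM, 384-well plates), a PRR agonist followed 1 h later, and cells stayed at 37 °C, 5% CO2. Twenty hours on, supernatant was assayed for IRF (QuantiLuc luminescence) and NF-κB (QuantiBlue, 620 nm absorbance), and wells under 70% of agonist-control IncuCyte confluency in both mask sets were marked cytotoxic.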
# RAW-Dual [2] = test: NF-kB SEAP reporter activity, fold change vs agonist alone; higher = enhanced NF-kB activity
# Method in brief: as §1
# RAW-Dual [3] = test: NF-kB SEAP reporter activity, fold change vs agonist alone; cytotoxicity flag (confluency mask): cytotoxic (confluency <70% of control); higher = enhanced NF-kB activity
# Method in brief: as §1
# [4] = agonist: ODN 1826 (TLR9) 0.5 ug/mL
# [5] = agonist: Pam2CSK4 (TLR2/6) 0.1 ug/mL
# [6] = agonist: Pam3CSK4 (TLR2/1) 0.1 ug/mL
# [7] = library stock concentration (final ~1000-fold dilution): 10 mM, cytotoxicity flag (confluency mask): not cytotoxic, agonist: Imiquimod (TLR7) […]
# [8] = library stock concentration (final ~1000-fold dilution): 10 mM, cytotoxicity flag (confluency mask): not cytotoxic, agonist: MPLA (TLR4) […]
# [9] = library stock concentration (final ~1000-fold dilution): 10 mM, cytotoxicity flag (confluency mask): cytotoxic (confluency <70% of control), agonist: Imiquimod (TLR7) […]
# [10] = library stock concentration (final ~1000-fold dilution): 10 mM, cytotoxicity flag (confluency mask): cytotoxic (confluency <70% of control), agonist: MPLA (TLR4) […]
compound,measurement,setting,value
CCCOc1ccc(CCc2nc3cc(-c4c(C)noc4C)ccc3n2CCN2CCOCC2)cc1.Cl (library stock concentration (final ~1000-fold dilution): 10 mM),NF-kB SEAP reporter activity,RAW-Dual [1]; agonist: LPS (TLR4) 0.1 ug/mL,2.48
same,NF-kB SEAP reporter activity,RAW-Dual [1]; [4],1.9
same,NF-kB SEAP reporter activity,RAW-Dual [1]; [5],0.609
same,NF-kB SEAP reporter activity,RAW-Dual [1]; [6],1.04
COc1ccc(CCc2nc3cc(-c4c(C)noc4C)ccc3n2CC(C)N2CCOCC2)cc1Cl (configuration not stated),NF-kB SEAP reporter activity,RAW-Dual [2]; [7],1.51
same,NF-kB SEAP reporter activity,RAW-Dual [2]; [8],2.65
COc1ccc(CCc2nc3cc(-c4c(C)noc4C)ccc3n2CC(C)N2CCOCC2)cc1Cl (configuration not stated) (library stock concentration (final ~1000-fold dilution): 10 mM),NF-kB SEAP reporter activity,RAW-Dual [1]; agonist: LPS (TLR4) 0.1 ug/mL,4.47
same,NF-kB SEAP reporter activity,RAW-Dual [1]; [4],2.49
same,NF-kB SEAP reporter activity,RAW-Dual [1]; [5],1.06
same,NF-kB SEAP reporter activity,RAW-Dual [1]; [6],2.27
CCCOc1ccc(CCc2nc3cc(-c4c(C)noc4C)ccc3n2CCN2CCOCC2)cc1.Cl,NF-kB SEAP reporter activity,RAW-Dual [2]; [7],1.53
same,NF-kB SEAP reporter activity,RAW-Dual [2]; [8],1.98
Cc1nc2cc(F)c(F)cc2n1-c1cncc(Nc2ccc(C(F)(F)F)cc2)n1 (library stock concentration (final ~1000-fold dilution): 10 mM),NF-kB SEAP reporter activity,RAW-Dual [1]; agonist: LPS (TLR4) 0.1 ug/mL,1.36
same,NF-kB SEAP reporter activity,RAW-Dual [1]; [4],1.31
same,NF-kB SEAP reporter activity,RAW-Dual [1]; [5],0.571
same,NF-kB SEAP reporter activity,RAW-Dual [1]; [6],0.582
Cc1nc2cc(F)c(F)cc2n1-c1cncc(Nc2ccc(C(F)(F)F)cc2)n1,NF-kB SEAP reporter activity,RAW-Dual [2]; [7],1.56
same,NF-kB SEAP reporter activity,RAW-Dual [2]; [8],1.33
CC1=CC2(O)OC3(CC2=C(C)C)C(C)CCC13 (configuration not stated),NF-kB SEAP reporter activity,RAW-Dual [2]; [7],0.957 ± 0.03
same,NF-kB SEAP reporter activity,RAW-Dual [2]; [8],1.03 ± 0.025
CC1=CC2(O)OC3(CC2=C(C)C)C(C)CCC13 (configuration not stated) (library stock concentration (final ~1000-fold dilution): 10 mM),NF-kB SEAP reporter activity,RAW-Dual [1]; agonist: LPS (TLR4) 0.1 ug/mL,1.04 ± 0.043
same,NF-kB SEAP reporter activity,RAW-Dual [1]; [4],0.938 ± 0.07
same,NF-kB SEAP reporter activity,RAW-Dual [1]; [5],0.963 ± 0.062
same,NF-kB SEAP reporter activity,RAW-Dual [1]; [6],1.06 ± 0.049
CCc1cc2c(cc1N1CCC(N3CCOCC3)CC1)C(C)(C)c1[nH]c3cc(C#N)ccc3c1C2=O.Cl,NF-kB SEAP reporter activity,"RAW-Dual [2]; library stock concentration (final ~1000-fold dilution): 2 mM, cytotoxicity flag (confluency mask): not cytotoxic, agonist: MPLA (TLR4) […]",1.31
CCc1cc2c(cc1N1CCC(N3CCOCC3)CC1)C(C)(C)c1[nH]c3cc(C#N)ccc3c1C2=O.Cl (library stock concentration (final ~1000-fold dilution): 2 mM),NF-kB SEAP reporter activity,RAW-Dual [1]; agonist: LPS (TLR4) 0.1 ug/mL,1.71
same,NF-kB SEAP reporter activity,RAW-Dual [1]; [4],1.17
same,NF-kB SEAP reporter activity,RAW-Dual [1]; [5],1.15
same,NF-kB SEAP reporter activity,RAW-Dual [1]; [6],1.15
O=C(O)c1ccc(/C=C2/SC(=S)N(Cc3cccc(C(F)(F)F)c3)C2=O)cc1,NF-kB SEAP reporter activity,RAW-Dual [2]; [7],0.954
same,NF-kB SEAP reporter activity,RAW-Dual [2]; [8],0.727
O=C(O)c1ccc(/C=C2/SC(=S)N(Cc3cccc(C(F)(F)F)c3)C2=O)cc1 (library stock concentration (final ~1000-fold dilution): 10 mM),NF-kB SEAP reporter activity,RAW-Dual [1]; agonist: LPS (TLR4) 0.1 ug/mL,0.619
same,NF-kB SEAP reporter activity,RAW-Dual [1]; [4],0.737
same,NF-kB SEAP reporter activity,RAW-Dual [1]; [5],0.832
same,NF-kB SEAP reporter activity,RAW-Dual [1]; [6],0.5
COc1cc(OCc2cccc(-c3ccccc3)c2C)cc(OC)c1CN1CCCCC1C(=O)O (configuration not stated) (library stock concentration (final ~1000-fold dilution): 10 mM),NF-kB SEAP reporter activity,RAW-Dual [3]; agonist: LPS (TLR4) 0.1 ug/mL,1.21
same,NF-kB SEAP reporter activity,RAW-Dual [3]; [4],0.794
same,NF-kB SEAP reporter activity,RAW-Dual [3]; [5],1.03
same,NF-kB SEAP reporter activity,RAW-Dual [3]; [6],1.17
COc1cc(OCc2cccc(-c3ccccc3)c2C)cc(OC)c1CN1CCCCC1C(=O)O (configuration not stated),NF-kB SEAP reporter activity,RAW-Dual [2]; [9],1.22
same,NF-kB SEAP reporter activity,RAW-Dual [2]; [10],1.03
Cc1nccn1CC1CCc2c(c3ccccc3n2C)C1=O.Cl (configuration not stated) (library stock concentration (final ~1000-fold dilution): 10 mM),NF-kB SEAP reporter activity,RAW-Dual [1]; agonist: LPS (TLR4) 0.1 ug/mL,0.91
same,NF-kB SEAP reporter activity,RAW-Dual [1]; [4],0.853
same,NF-kB SEAP reporter activity,RAW-Dual [1]; [5],0.901
same,NF-kB SEAP reporter activity,RAW-Dual [1]; [6],1.11
Cc1nccn1CC1CCc2c(c3ccccc3n2C)C1=O.Cl (configuration not stated),NF-kB SEAP reporter activity,RAW-Dual [2]; [7],0.917
same,NF-kB SEAP reporter activity,RAW-Dual [2]; [8],0.785
COc1cc2ncnc(Nc3cc(Br)c(O)c(Br)c3)c2cc1OC,NF-kB SEAP reporter activity,RAW-Dual [2]; [7],0.787
same,NF-kB SEAP reporter activity,RAW-Dual [2]; [8],1.53
C#Cc1cccc(Nc2ncnc3cc(OC)c(NC(=O)N4CC5CCN(C)C5C4)cc23)c1 (configuration not stated),NF-kB SEAP reporter activity,RAW-Dual [2]; [7],1.09
same,NF-kB SEAP reporter activity,RAW-Dual [2]; [8],1.4
C#Cc1cccc(Nc2ncnc3cc(OC)c(NC(=O)N4CC5CCN(C)C5C4)cc23)c1 (configuration not stated) (library stock concentration (final ~1000-fold dilution): 10 mM),NF-kB SEAP reporter activity,RAW-Dual [1]; agonist: LPS (TLR4) 0.1 ug/mL,3.99
same,NF-kB SEAP reporter activity,RAW-Dual [1]; [4],0.205
same,NF-kB SEAP reporter activity,RAW-Dual [1]; [5],0.732
same,NF-kB SEAP reporter activity,RAW-Dual [1]; [6],0.783
COc1cc2ncnc(Nc3ccc(O)c(Br)c3)c2cc1OC (library stock concentration (final ~1000-fold dilution): 10 mM),NF-kB SEAP reporter activity,RAW-Dual [1]; agonist: LPS (TLR4) 0.1 ug/mL,2.33
same,NF-kB SEAP reporter activity,RAW-Dual [1]; [4],1.17
same,NF-kB SEAP reporter activity,RAW-Dual [1]; [5],0.685
same,NF-kB SEAP reporter activity,RAW-Dual [1]; [6],1.19
C#Cc1cccc(Nc2ncnc3cc(OCCOC)c(OCCO)cc23)c1.Cl,NF-kB SEAP reporter activity,RAW-Dual [2]; [7],1.81
same,NF-kB SEAP reporter activity,RAW-Dual [2]; [8],2.51
C#Cc1cccc(Nc2ncnc3cc(OCCOC)c(OCCOC)cc23)c1,NF-kB SEAP reporter activity,RAW-Dual [2]; [7],1.02
same,NF-kB SEAP reporter activity,RAW-Dual [2]; [8],1.88
COc1cc2ncnc(Nc3ccc(F)c(Cl)c3)c2cc1NC(=O)/C=C/CN1CCCCC1 (library stock concentration (final ~1000-fold dilution): 10 mM),NF-kB SEAP reporter activity,RAW-Dual [3]; agonist: LPS (TLR4) 0.1 ug/mL,0.266
same,NF-kB SEAP reporter activity,RAW-Dual [3]; [4],0.26
same,NF-kB SEAP reporter activity,RAW-Dual [3]; [5],0.179
same,NF-kB SEAP reporter activity,RAW-Dual [3]; [6],0.384
C#Cc1cccc(Nc2ncnc3cc(OC)c(OCCCCCCC(=O)NO)cc23)c1,NF-kB SEAP reporter activity,RAW-Dual [2]; [9],1.4
same,NF-kB SEAP reporter activity,RAW-Dual [2]; [10],1.87
C#Cc1cccc(Nc2ncnc3cc4c(cc23)OCCOCCOCCO4)c1 (library stock concentration (final ~1000-fold dilution): 10 mM),NF-kB SEAP reporter activity,RAW-Dual [1]; agonist: LPS (TLR4) 0.1 ug/mL,1.8
same,NF-kB SEAP reporter activity,RAW-Dual [1]; [4],0.972
same,NF-kB SEAP reporter activity,RAW-Dual [1]; [5],1.16
same,NF-kB SEAP reporter activity,RAW-Dual [1]; [6],1.44
COc1cc2ncnc(Nc3cc(Br)c(O)c(Br)c3)c2cc1OC (library stock concentration (final ~1000-fold dilution): 10 mM),NF-kB SEAP reporter activity,RAW-Dual [1]; agonist: LPS (TLR4) 0.1 ug/mL,2.14
same,NF-kB SEAP reporter activity,RAW-Dual [1]; [4],0.951
same,NF-kB SEAP reporter activity,RAW-Dual [1]; [5],0.984
same,NF-kB SEAP reporter activity,RAW-Dual [1]; [6],0.757
